Screen size: about 310,000 compounds; about 1,000 (0.32%) were called active. Not all results are given here. Measured potencies and affinities stand elsewhere. Values without a mark were called inactive. No rule for the calls is given here.

This assay is described as follows: Inhibition of PhoP regulon, Salmonella typhi GFP reporter cells, confirmation, 4 h (AID 1850).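 Also: 0% = induced wells with vehicle and 100% = uninduced wells.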 Particulars: Salmonella Typhi PhoP-promoter GFP reporter, fluorescence, at 50 µM, stronger effect = higher value.
For the compound `CC1CCCCC12NC(=O)N(CC(=O)NCc1ccc3c(c1)OCO3)C2=O` (stereo not given), the inhibition was 5.06%.

Take `N#Cc1cc2c(nc1SCC(=O)O)CCCCC2`: the inhibition is 9.95%. Under `CCn1cc(C(=O)NCc2ccccc2)c(=O)c2cc(F)c(N3CCN(C(=O)c4ccco4)CC3)cc21` stands -5.58%; under `CCCCNC(=O)c1cn(CC)c2cc(N3CCN(C)CC3)c(F)cc2c1=O`, -13.3%.

As to `CCn1cc(C(=O)NCCC(C)C)c(=O)c2cc(F)c(N3CCN(C)CC3)cc21`, the inhibition was 5.29%. As for `CCN(CC)CCNC(=O)c1cn(CC)c2cc(N3CCN(C)CC3)c(F)cc2c1=O`, the figure is -0.07%; as for `CCCNC(=O)c1cn(CC)c2cc(N3CCN(C(=O)c4ccco4)CC3)c(F)cc2c1=O`, 1.38%. As for `CCn1cc(C(=O)NCc2cccc(F)c2)c(=O)c2cc(F)c(N3CCN(C(=O)c4ccco4)CC3)cc21`, the figure is -0.01%; as for `CCN(CC)CCNC(=O)c1cn(CC)c2cc(N3CCN(C(=O)c4ccco4)CC3)c(F)cc2c1=O`, 5.87%. Under `CCn1cc(C(=O)NCC(C)C)c(=O)c2cc(F)c(N3CCN(C(=O)c4ccco4)CC3)cc21` stands 1.03%. On to `COc1ccc(C(C)NC(=O)Cc2cccs2)cc1` (stereo not given), for which the inhibition is 1.87%.

`O=C(Nc1nnc(Cc2ccccc2F)s1)c1ccccc1Cl`: the inhibition was -2.4%. Under `O=C(COC(=O)C1CCN(c2ccc(C(F)(F)F)cn2)CC1)NCc1ccc(F)cc1` stands 2.12%; under `CC(Oc1ccccc1)C(=O)Nc1ccc(S(=O)(=O)Nc2nccs2)cc1` (stereo not given), -2.94%; under `COC(=O)c1c(C(=O)OC)c(-c2ccc(OC)cc2)n2c1CS(=O)(=O)C2`, -2.28%.

With `CCOc1ccccc1N(CC(=O)N1CCOCC1)S(=O)(=O)c1ccccc1`, the inhibition was 11.6%. Under `CCOc1ncccc1C(=O)Nc1cccc(Cl)c1Cl` stands -6.65%; under `COC(=O)c1ccc(C)c(NC(=O)CCc2cc(OC)c(OC)c(OC)c2)c1`, 8.83%.

`COc1cc(/C=N/NC(=O)c2ccncc2)cc(OC)c1OC`: the inhibition is 6.9%. As for `COc1cccc(C(O)c2cnc(C(C)C)n2C)c1` (stereo not given), the figure is 5.41%; as for `CCCC(=O)Nc1c2c(nn1-c1ccc(F)cc1)CS(=O)(=O)C2`, -3.29%. Regarding `CCn1cc(C(=O)NCCCO)c(=O)c2cc(F)c(N3CCN(C)CC3)cc21`, the inhibition is 6.73%. As for `CCCCCCNC(=O)c1cn(CC)c2cc(N3CCN(C)CC3)c(F)cc2c1=O`, the figure is -4.8%; as for `CCn1cc(C(=O)N[C@H](C)c2ccccc2)c(=O)c2cc(F)c(N3CCN(C)CC3)cc21`, 2.31%; as for `CCn1cc(C(=O)NCC2CCCO2)c(=O)c2cc(F)c(N3CCN(C)CC3)cc21` (stereo not given), 1.91%. As for `CCCCNC(=O)c1cn(CC)c2cc(N3CCN(C(=O)c4ccco4)CC3)c(F)cc2c1=O`, the figure is -5.26%. As for `CCn1cc(C(=O)NN)c(=O)c2cc(F)c(N3CCOCC3)cc21`, the figure is -10.2%.

Turning to `CCn1cc(C(=O)NN)c(=O)c2cc(F)c(N3CCN(C)CC3)cc21`, the inhibition was 3.76%. As for `Cc1cccn2c(=O)c(C(=O)NCCCN3CC(C)CC(C)C3)c(O)nc12` (stereo not given), the figure is 0.48%.

With `COc1cccc2cc(C(=O)OCC(=O)NCc3ccc4c(c3)OCO4)c(=O)oc12`, the inhibition is 7.88%. As for `CS(=O)(=O)N1CCN(c2ccccc2NC(=S)NC(=O)c2cccs2)CC1`, the figure is -10.5%. As for `N#CCSc1nccc(/C=C/c2ccccc2)n1`, the figure is 6.91%; as for `O=C(O)C[C@H]1c2cc(F)ccc2S(=O)(=O)N1C1CCCC1`, -2.28%.

For `CC(=O)Nc1ccccc1N(C)S(=O)(=O)c1ccc(C)cc1`, the inhibition was -1.46%.

With `Cn1c(=O)n(C)c2cc([N+](=O)[O-])c(N3CCN(C(=O)c4ccc(Cl)cc4)CC3)cc21`, the inhibition is -4.31%. Turning to `CCCc1cc(=O)n2[nH]c(C)nc2n1`, the inhibition is 18.9%. As for `Cc1ccc(O)c(C(=O)CC(=O)c2cccc(F)c2)c1`, the figure is 8.82%; as for `Cc1cccc(C(=O)CC(=O)c2cc(Cl)ccc2O)c1`, 1.32%.

Consider `Cc1ccc(C(=O)CC(=O)c2cc(Cl)ccc2O)cc1`, for which the inhibition is -2.62%.

Regarding `O=C(CC(=O)c1ccccc1O)c1ccc(F)cc1`, the inhibition is 3.76%. Under `Cc1cc(C)c(C(=O)CC(=O)c2ccccc2Cl)c(O)c1` stands 11.6%; under `Cc1ccc(C(=O)CC(=O)c2cccc(F)c2)c(O)c1`, 5.16%. Under `CC(CC(=O)NCc1ccco1)S(=O)(=O)c1ccc2c(c1)CCN2C(=O)C1CC1` (stereo not given) stands -3.2%.

Turning to `O=c1c(C/C=C/c2ccccc2)c(O)ccn1CCc1c[nH]c2ccccc12`, the inhibition was 4.16%. For `CCOCCOC(NC(=O)c1ccccc1)(C(F)(F)F)C(F)(F)F`, the inhibition is -1.49%. As for `CCOC(=O)CSc1nc(Nc2ccc3c(c2)OCO3)c2ccccc2n1`, the figure is -1.83%.

In the case of `O=C(COc1ccc(Br)cc1CNCCCN1CCOCC1)Nc1ccccc1`, the inhibition was -6.17%. As for `COc1cccc(-c2nc(N)nc(SC)c2C#N)c1`, the figure is 5.06%; as for `CC(C)n1c(CN2CCN(C)CC2)nc2c1c(=O)n(C)c(=O)n2C`, 2.65%; as for `O=c1[nH]c(C2CCN(S(=O)(=O)c3ccccc3)CC2)nc2c1nnn2Cc1ccc2c(c1)OCCO2`, -22.2%. On to `OCC1(Cc2ccc(F)cc2)CCCN(CCc2ccccc2)C1` (stereo not given), for which the inhibition was 0.44%. Under `CCOc1ccccc1NC(=O)c1ccc2c(c1)C(=O)N(CC1CCCO1)C2=O` (stereo not given) stands -5.65%. On to `O=C(Nc1ccc(C2=NCCN2)cc1)c1ccc(Cl)c(C(=O)Nc2ccc(C3=NCCN3)cc2)c1`, for which the inhibition was 1.21%. As for `Cc1cccc(NC(=O)Nc2ccncc2)c1`, the figure is 16.9%; as for `C/C(CC(=O)Nc1cc(C)ccn1)=N\NC(=O)c1ccncc1`, 3.7%; as for `CCOC(=O)Cn1c(=N)n(CCOc2ccc(OC)cc2)c2ccccc21`, 10.3%. As for `CCOC(=O)Cn1c(=N)n(CCOc2cccc(C)c2)c2ccccc21`, the figure is -0.323%; as for `O=C(NCc1ccccn1)C1CN(S(=O)(=O)c2ccccc2)CCN1S(=O)(=O)c1ccccc1` (stereo not given), 1.61%. In the case of `Cc1sc2ncnc(SCC(=O)N3CCCC(C(F)(F)F)C3)c2c1C` (stereo not given), the inhibition is 8.83%. As for `Cc1cc(OCC(=O)N2CCC[C@@H]2C(=O)O)c2c(C)c(C)c(=O)oc2c1`, the figure is 5.08%; as for `O=C(Nc1ncc([N+](=O)[O-])s1)C1CC(=O)N(c2ccc(F)cc2)C1` (stereo not given), 13%. Under `O=C1CCCN1c1ncc(S(=O)(=O)c2ccc([N+](=O)[O-])cc2)s1` stands 0.41%; under `O=C(CCc1nnc2ccc(N3CCCCC3)nn12)NCc1ccco1`, -3.14%. Under `Cc1cc(C)c2nc(N(CCCN(C)C)C(=O)c3ccc(S(=O)(=O)N4CC(C)OC(C)C4)cc3)sc2c1` (stereo not given) stands 7.15%. Consider `O=C1NC(c2ccco2)Nc2ccccc21` (stereo not given), for which the inhibition was -3.49%. As for `O=C1CC(c2ccco2)Sc2ccccc2N1` (stereo not given), the figure is -2.22%; as for `O=C1CC(c2ccccc2)CC(=O)C1=CN1CCCC1` (stereo not given), -0.41%; as for `COCCCNC(=S)NNC(=O)c1csc(C)n1`, 3.64%.

In the case of `CC(=O)NNC(=S)NC(=O)c1ccc(C)cc1`, the inhibition was 9.68%. As for `O=C(CCc1ccccc1)NNC(=S)NC(=O)c1ccc(Cl)cc1`, the figure is 10.2%. Under `CC(=O)NC(=S)NNC(=O)CCc1ccccc1` stands -2.11%. For `CC(=O)NNC(=S)NC(=O)c1cccc([N+](=O)[O-])c1`, the inhibition was 5.04%. As for `Cc1ccc(C(=O)NNC(=S)NC(=O)c2ccc(Cl)cc2)cc1`, the figure is 6.07%; as for `Cc1ccc(C(=O)NC(=S)NNC(=O)c2ccccc2)cc1`, 19.1%. Under `COCCCNC(=S)NNC(=O)c1cccnc1` stands 1.9%; under `CC(C)CN(Cc1cc(=O)oc2cc3c(cc12)CCCC3)CC(C)C`, 3.63%; under `CCOc1ncccc1C(=O)OCCN1C(=O)c2ccccc2C1=O`, 7.33%. As for `O=C(NNS(=O)(=O)c1ccccc1)c1cccc([N+](=O)[O-])c1`, the figure is -3.37%.

In the case of `Cc1ccc(S(=O)(=O)NCc2cccnc2)c(C)c1`, the inhibition was 0.7%. Under `COc1ccc(-c2nc3n(c(=O)c2C#N)CCS3)cc1` stands 2%.

Regarding `CCCNS(=O)(=O)c1cc2c3c(c1)C(C)C(=O)N3CCC2` (stereo not given), the inhibition was 8.86%. Under `CC(=O)c1ccc(NC(=S)N2CCN(CCO)CC2)cc1` stands 5.45%.

On to `Cc1cc(C)c(C(N)=O)c(NCCc2ccccc2)n1`, for which the inhibition is -2.71%. On to `c1ccc(-c2nnc(CSc3nc4ccccc4[nH]3)o2)cc1`, for which the inhibition is -20.5%. Under `CC1CCCCN1C(=O)c1ccc(NC(=O)c2ccccc2Cl)cc1` (stereo not given) stands 3.28%. Under `O=C(CCc1ccccc1)NNC(=O)CCc1ccccc1` stands -2.48%. As for `O=C(NNC(=S)Nc1ccccc1)c1ccc(O)cc1`, the figure is 9.42%. Regarding `O=C(NC(=S)NNC(=O)c1ccccc1O)c1ccccc1`, the inhibition is 4.34%. On to `O=C(CCc1ccccc1)NNC(=O)c1ccccc1Cl`, for which the inhibition was 3.05%. Under `c1ccc(C[C@H]2CNCCN2CC2(c3ccccc3)CC2)cc1` stands -6.5%; under `Cc1cc2oc(C(=O)NCc3ccccc3)cc(=O)c2cc1C`, -12.8%. As for `CC1=NNC(=O)/C1=C\c1cn(-c2ccccc2)nc1-c1ccccc1`, the figure is 10.4%; as for `CC1=C(C(=O)Nc2ccc(C)cc2C)C(c2cccs2)NC(=S)N1` (stereo not given), 2.73%.

Take `O=C(Nc1ccc(Cl)cc1)N1CCCN(Cc2ccc(F)cc2)C1`: the inhibition was 0.26%. As for `O=C(Nc1ccccc1)N1CCCN(Cc2ccccc2F)C1`, the figure is 14%.

(Values after PubChem BioAssay AID1850 (Southern Research Specialized Biocontainment Screening …, 2009).)
